MsrA inh = bovine MsrA inhibition; purified bovine MsrA, absorbance read-out; inhibition, % at 15.5 µM; 0.75% of 360,000 active;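 further: 0% = vehicle wells with enzyme and 100% = reference inhibitor wells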
rCAG RNA binder = r(CAG) repeat RNA binding; TO-PRO-1 dye displacement fluorescence; inhibition, % at 3 µM; 1.3% of 370,000 active;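 active means inhibition above the plate cutoff, the mean of all test compounds on that plate plus 3 SD, cut at about 35% in these data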;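 further: 0% = DMSO alone and 100% = 100 µM mitoxantrone as full dye displacement; higher means more dye released from RNA so lower well fluorescence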
HGIII-sPLA2 inh = Blocks human group III sPLA2 activity; QFRET BODIPY PC-A2 liposome hydrolysis, fluorescence; AID 743126; 0.56% of 370,000 active; inhibition, % at 12.2 µM; Q9NZ20;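 active means inhibition above mean plus 3 SD of compounds lying within the high and low control bounds, cut at about 19% in these data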;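 further: 0% = median of test compound wells and 100% = no enzyme DMSO wells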
Target sequence (Q9NZ20 whole entry, looked up): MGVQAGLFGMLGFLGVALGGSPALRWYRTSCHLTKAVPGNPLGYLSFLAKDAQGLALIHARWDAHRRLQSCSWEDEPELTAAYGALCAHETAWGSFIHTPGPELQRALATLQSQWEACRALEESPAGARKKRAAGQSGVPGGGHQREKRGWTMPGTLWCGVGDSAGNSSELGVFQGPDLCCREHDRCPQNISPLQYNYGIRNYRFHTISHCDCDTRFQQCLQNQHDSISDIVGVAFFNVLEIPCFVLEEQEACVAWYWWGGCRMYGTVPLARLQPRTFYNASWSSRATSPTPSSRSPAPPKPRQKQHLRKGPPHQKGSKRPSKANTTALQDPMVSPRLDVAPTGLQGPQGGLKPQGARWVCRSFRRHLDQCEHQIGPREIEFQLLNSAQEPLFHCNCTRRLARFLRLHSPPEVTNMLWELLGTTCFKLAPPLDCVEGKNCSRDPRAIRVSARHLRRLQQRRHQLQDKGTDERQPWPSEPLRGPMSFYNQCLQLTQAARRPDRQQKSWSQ
MsrA act = bovine methionine sulfoxide reductase A activation; purified bovine MsrA, absorbance read-out; activation, % at 10.6 µM; 0.3% of 360,000 active; in the data active means activation above about 7.5%;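 further: 0% = vehicle and 100% = reference activator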
MsrA inh confirm = bovine MsrA inhibition, confirmed; shares compounds with MsrA inh; purified bovine MsrA, absorbance read-out; inhibition, % at 15.5 µM; 41% of 2,300 active;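 further: coupled to thioredoxin reductase with NADPH and selenocystamine and DMSO as substrate; 0% = vehicle only and 100% = full effect of reference inhibitor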
* marks the source's active call; other numbers are inactive results; . = not tested or not shown; ! = not confirmed by another sample. An excerpt weighted towards active compounds, which were near 2.8% of everything screened. Unless noted, no stated cut-off is given here; in the data, active means inhibition above about 4.5%; inactive means the rest.

SMILES	MsrA inh	rCAG RNA binder	HGIII-sPLA2 inh	MsrA act	MsrA inh confirm
CCOc1ccccc1N1CCN(C(=O)CC(C)C)CC1	2	-8	8	-6	.
COc1cccc(/C=N/NC(=O)c2nnn(-c3nonc3N)c2C(C)C)c1OCc1ccc(F)cc1	.	.	.	-2	.
O=C(COc1ccccc1F)c1ccc(O)cc1O	7.6*	0	-3	-6	4
CN(C)CCN(Cc1cc2cc3c(cc2[nH]c1=O)OCCO3)C(=S)NCC1CCCO1 (configuration not stated)	5.2*	-1	6	-4	1
Cc1cc(N2CCOCC2)nc(SCc2c(Cl)cccc2Cl)n1	-1	-4	-6	-3	.
CC1(C)CC(=O)c2sc(NC(=O)CN3C(=O)CCC3=O)nc2C1	5.0*	0	10	0	2
CC1CCN(C2=NC(=O)/C(=C/c3cccc(O)c3)S2)CC1	4.7*	1	-15	-2	2
COc1ccc(C2C(C#N)=C(N)N(c3ccccc3C#N)C3=C2C(=O)CCC3)cc1CN1CCCC1 (configuration not stated)	1	7	16	-8	.
CCOC(=O)CSc1nsc(SCC(=O)OCC)c1C#N	-1	-5	-22	-10	.
CSc1cccc(NC(=O)/C=C/c2ccco2)c1	1	26	2	-4	.
CCN(CC)c1ccc(C(=O)O)cc1	-1	-3	1	-4	.
CC1(C)Cc2c(c(N3CCCC3)nc3sc4c(N5CCN(CCO)CC5)ncnc4c23)CO1	2	3	-10	-6	.
CC(/C=C/c1ccc2c(c1)OCO2)=N\NC(=O)C(O)c1ccccc1 (configuration not stated)	4.9*	-1	11	-5	5.0*
O=C(O)c1cccc(-c2ccc(/C=N/NC(=O)c3cccnc3)o2)c1	5.9*	0	9	-5	6.7*
COc1cc(/C=N/Nc2nc3ccccc3[nH]2)cc(OC)c1O	5.1*	1	5	-7	4.7*
O=C(CCCN1C(=O)/C(=C/c2cccs2)SC1=S)Nc1cccc(C(=O)O)c1	-1	5	8	3	.
COc1ccc(/C=C/C=C2\NC(=S)NC2=O)cc1	1	10	3	-9	.
Cc1ccc(S(=O)(=O)Oc2cccc(/C=N/n3cnnc3)c2)cc1	0	-3	-3	4	.
O=C(Nc1nc2cc3c(cc2s1)OCO3)C1=COCCO1	5.2*	6	3	-5	2
COc1cc(C=NNc2ccccc2)ccc1OC(=O)c1ccccc1	0	4	-6	-1	.
O=Cc1cn(-c2ccccc2)nc1-c1ccccc1	14*	-4	0	1	11*
O=C(Nc1cccc(O)c1)c1ccc(NC(=O)C2CCCO2)cc1 (configuration not stated)	1	4	6	-8	.
CCN(CC)S(=O)(=O)c1cc(C(=O)O)ccc1Cl	-1	3	6	-4	.
C#CCn1c2ccccc2c2nc3ccccc3nc21	5.5*	-2	4	3	2
Cc1cc(C)nc(NC2=NCC(=O)N2c2ccc3c(c2)OCCO3)n1	8.6*	-2	6	-2	6.1*
SMILES	MsrA inh	rCAG RNA binder	HGIII-sPLA2 inh	MsrA act	MsrA inh confirm
CCOc1ccc(S(=O)(=O)N2CCCC(C(=O)N3CCOCC3)C2)cc1C (configuration not stated)	-2	-8	1	-2	.
O=C(NCCOC(=O)c1ccccc1C(=O)OCCNC(=O)c1cccnc1)c1cccnc1	1	2	2	-4	.
COc1ccc(-n2c(C)cc(-c3csc(N)n3)c2C)cc1	1	15	4	-3	.
CC(=O)c1cccc(-c2ccnc3c2CC(C(=O)NCC2CC2)O3)c1 (configuration not stated)	0	2	3	0	.
Cc1c(C)c2ccc(OCC(=O)N[C@@H](Cc3c[nH]c4ccccc34)C(=O)O)cc2oc1=O	2	18	-37	-9	.
COCCNC(=O)/C(C#N)=C/c1ccc(C)o1	6.8*	-1	5	-15	3
CCc1cccc(C)c1NC(=S)N(CCN(C)C)C(C)c1cccnc1 (configuration not stated)	0	-4	-1	-2	.
CN(C)c1ccc(/C=C(/NC(=O)c2ccccc2)C(=O)N2CCCC2)cc1	5.4*	4	15	-4	3
CCOCCCNC(=O)/C(C#N)=C/c1ccc(C)o1	7.0*	-1	0	-4	4
Cc1cccnc1NC(=O)c1cc2ccccc2oc1=O	2	-4	5	-4	.
CCOc1ccc(C(C(=O)NCC2CCCO2)N(C(=O)c2snc(C(N)=O)c2N)c2cccc(F)c2)cc1 (configuration not stated)	1	0	-15	-3	.
O=C(N/N=C/C=C/c1ccc2c(c1)OCO2)C(O)c1ccccc1 (configuration not stated)	6.7*	0	-3	-7	4.8*
Cc1cc(=O)oc2c(C(=O)/C=C\c3cccs3)c(O)ccc12	5.2*	6	-3	-6	6.3*
COc1ccc(C(=O)N/C(=C/c2cccs2)c2nc3ccccc3[nH]2)cc1OC	5.3*	4	-2	-5	4
COc1cc(NC(=O)C2C3C=CC(C3)C2C(=O)O)c(OC)cc1Cl (configuration not stated)	-1	0	12	-2	.
CC(O)CNc1cc(N)c([N+](=O)[O-])cc1[N+](=O)[O-] (configuration not stated)	5.2*	-1	7	-18	6.2*
C=CCNc1nc(NCCN2CCOCC2)nc(N2CCOCC2)n1	-2	-5	1	-5	.
O=C1C(N2CCOCC2)=C(n2nnc3ccccc32)C(=O)c2ccccc21	71*	3	6	-6	69*
Cc1c(C(=O)O)cccc1-c1ccc(C=O)o1	5.0*	4	6	-6	3
CC1Cc2nc(SCC(=O)Nc3ccc4c(c3)OCCO4)n(C)c(=O)c2S1 (configuration not stated)	5.0*	6	1	-4	1
C(=C\c1ccccc1)/C=N/Nc1nncc(-c2ccccc2)n1	43*	-2	18	.	1
COc1ccccc1N1CCN(/N=C/c2cccc(OC)c2OC)CC1	-2	-7	4	-6	.
CC(C)Oc1ccc(/C=N/NC(N)=S)cc1	4.8*	0	18	-3	2
CCN(CC)S(=O)(=O)c1ccc2[nH]cc(C(=O)NCCN3CCCCC3C)c(=O)c2c1 (configuration not stated)	0	0	-9	-9	.
CCOC(=O)Cc1csc(NC(=O)/C=C/c2ccco2)n1	7.8*	2	6	-7	4.6*
SMILES	MsrA inh	rCAG RNA binder	HGIII-sPLA2 inh	MsrA act	MsrA inh confirm
COc1cc(/C=N/Nc2nc3ccccc3[nH]2)ccc1O	4.9*	2	-2	-4	3
CC(C(=O)NN=C(c1ccccc1)c1ccccc1)N1CCCC1 (configuration not stated)	-1	-9	-6	-6	.
COCC(=O)Nc1ccc(S(=O)(=O)Nc2nccs2)cc1	0	4	1	-3	.
O=[N+]([O-])c1ccc(NNC(=S)Nc2ccc(F)cc2)cc1	2	17	0	2	.
O=C(O)CCNC(=O)/C(=C/C=C/c1ccccc1)NC(=O)c1ccccc1	5.5*	1	11	-5	3
S=C(N/N=C/c1ccc2ncccc2c1)Nc1cccnc1	7.2*	-2	8	3	4
COc1cc(/C=C2\C(=O)ON=C2c2ccccc2)cc(Br)c1O	5.5*	3	1	-8	2
Oc1ccc(C[C@H]2CNCCN2CCC23CC4CC(CC(C4)C2)C3)cc1	0	7	1	-1	.

Compound activity deposited in PubChem by The Scripps Research Institute Molecular Screening Center.
